# Among all 87,000 compounds or so, about 540 (0.62%) were called active. This is one part of a sample in which actives are shown more often than they occur. The rule behind the calls is not given here. Measured potencies and affinities stand elsewhere.
# Assay: inhibitors of MT1-MMP promoter transcription, cell-based, luciferase reporter, luminescence (AID 618);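 note: actives suppress MT1-MMP promoter-driven transcription so potencies describe inhibitors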
# Conditions: MT1-MMP promoter luciferase reporter cells
row,Structure (SMILES),outcome
1,COc1ccc(N/N=C(\C=N\O)C(=O)c2ccc(OC)cc2)cc1,active
2,CC(=O)Nc1ccc(NC(=O)c2ccccc2C)cc1,inactive
3,Cc1cc(Oc2ccc(C(C)(C)C)cc2)nc(N2CCOCC2)n1,inactive
4,Nc1ccc2nc(-c3ccc(N)c(Cl)c3)[nH]c2c1,inactive
5,Cn1c(=O)c2c(nc(SCCCC#N)n2Cc2c(F)cccc2Cl)n(C)c1=O,inactive
6,O=C(Nc1ccccc1C(=O)NCCCn1ccnc1)c1ccccc1,inactive
7,CCOC(=O)c1ccc(CC(=O)c2oc3cc(O)ccc3c2C)o1,inactive
8,O=C(O)c1ccc(COc2ccccc2Cl)cc1,inactive
9,O=C1c2ccccc2C(=O)C1c1ccc2ccccc2n1,active
10,O=C(N1CCOCC1)n1nnc2ccccc21,inactive
11,O=C(c1ccccc1-c1ccccc1)N1CCCC1,inactive
12,COc1cc(C(=O)Nc2nc3ccccc3[nH]2)cc(OC)c1OC,inactive
13,Cc1cc(N)n2nc(C)c(-c3ccccc3)c2n1,inactive
14,CCc1ccc2oc(-c3cc(N)ccc3Cl)nc2c1,inactive
15,CCCCn1c(CCNC(=O)CCC)nc2ccccc21,inactive
16,CCOC(=O)CNC(=O)CSc1ncnc2c1cnn2-c1ccc(Cl)cc1,inactive
17,CCOC(=O)c1c(NC(=O)CN(CC)CC)sc2c1CCC2,inactive
18,COc1ccc(-c2nsc3c(N4CCN(C(=O)c5ccco5)CC4)ncnc23)cc1,inactive
19,Cc1cc(C)cc(OCc2nc3ncc(Br)cc3[nH]2)c1,inactive
20,CCn1cc(C(=O)NCc2ccco2)c(=O)c2cc(S(=O)(=O)N3CC(C)CC(C)C3)ccc21 (stereo unspecified),inactive
21,Oc1ccc(/C=C/c2cc(O)cc(O)c2)cc1,active
22,O=c1/c(=C\c2ccc3c(c2)OCO3)sc2n1CCCN=2,inactive
23,COC(=O)[C@@H]1C[C@@]2(O)[C@H](O)[C@H](O)[C@H](O)C[C@H]2N1Cc1c(F)cccc1Cl,inactive
24,Cc1ccc(NC2=NCCC2)cc1Cl,inactive
25,O=C(Nc1ccc(Cc2ccncc2)cc1)c1ccc(S(=O)(=O)N2CCOCC2)cc1,inactive

row,Structure (SMILES),outcome
1,CN(C)CCNC(=O)c1coc(=O)c(Br)c1,inactive
2,COc1ccc(N=C2SCC(=O)N2c2ccc(OC)cc2)cc1,inactive
3,c1ccc(C2=Nn3c(nnc3-c3ccncc3)SC2)cc1,inactive
4,O=C(/C=C/Nc1cccc([N+](=O)[O-])c1)c1cccs1,inactive
5,O=C(Nc1ccc(N2CCCCC2)cc1)c1cccnc1,inactive
6,Cc1nn2c(C(F)(F)F)cc(-c3ccc(Cl)cc3)nc2c1C(=O)N1CCOCC1,inactive
7,CC(C)c1nc(=S)c2ccccc2[nH]1,inactive
8,CCCSc1nc(C)c(-c2csc(C(C#N)=C3CCCC3)n2)cc1C#N,inactive
9,CCn1nc(C)c(NC(=O)CCCSc2nc(-c3ccco3)cc(C(F)(F)F)n2)c1C,inactive
10,COc1ccc(-n2ncc3c(NCc4ccco4)ncnc32)cc1,inactive
11,Cc1oc2c(c1C(=O)Nc1cccc(C(=O)O)c1)CCCC2,inactive
12,Cc1ccc(S(=O)(=O)Nc2ccnc3ccccc23)cc1,inactive
13,O=C(Nc1nccs1)c1ccc(COc2ccccc2Br)o1,inactive
14,O=C(Nc1nc2ccc(Cl)cc2s1)c1ccco1,inactive
15,O=C1CN(C(=O)c2ccccc2)c2ccccc2N1,inactive
16,COC(=O)c1ccc(C(NC(=O)OCc2ccccc2)/C(F)=C/[C@@H](C)C(=O)NCc2ccc(OC)c(OC)c2)cc1 (stereo partly specified),inactive
17,Cc1csc(=O)n1CC(=O)OCc1cccc2ccccc12,inactive
18,CCCOc1ccc(-c2nnc(-c3ccco3)o2)cc1,inactive
19,Cc1nnc(NC(=O)C2COc3ccccc3O2)s1 (stereo unspecified),inactive
20,COCCOC(=O)c1[nH]c2c(c1C)C(=O)CC(c1ccc(F)cc1)C2 (stereo unspecified),inactive
21,O=C(Nc1ccc(NC(=O)C2CCCCC2)cn1)c1ccco1,active
22,Cc1csc2nc(CSc3nc4ccccc4o3)cn12,inactive
23,COCCn1cc(C(=O)NCCCN2CCC(C)CC2)c2c3ccccc3n(C)c2c1=O,inactive
24,Cc1ccc(-c2nn(CC(=O)NCc3cc(-c4nn(C)c(=O)c5ccccc45)ccc3C)c(=O)c3ccccc23)cc1,inactive
25,CC1CCN(S(=O)(=O)c2ccc3c(c2)C(=NO)c2cc(S(=O)(=O)N4CCC(C)CC4)ccc2-3)CC1,inactive

row,Structure (SMILES),outcome
1,CCC1CCCCN1S(=O)(=O)c1ccc(NC(=O)CSc2ncccc2C(=O)O)cc1 (stereo unspecified),inactive
2,C=CCn1c(C)cc(C(=O)CSc2nc3ccccc3c(=O)[nH]2)c1C,inactive
3,Cc1ccc2cc3c(N)c(C(=O)N4CCOCC4)sc3nc2c1,inactive
4,COC(=O)c1nn(-c2ccc3c(c2)OCO3)cc1O,inactive
5,COc1ccc(-n2c(Cc3cccn3C)nnc2SCC(=O)Nc2cccc(F)c2)cc1,inactive
6,O=Cc1ccccc1OCCOc1ccccc1C=O,inactive
7,CCOC(=O)c1cnc(C(C)(C)C)[nH]c1=O,inactive
8,COC(=O)c1ccc(Oc2cc(C)nc(-n3nc(C)cc3C)n2)cc1,active
9,COC(=O)CSc1nsc(SCC(=O)OC)n1,inactive
10,COC(=O)CCS(=O)(=O)c1nc(-c2ccccc2)cc(C(F)(F)F)n1,inactive
11,Cc1ccc2ccc(C3C(=O)c4ccccc4C3=O)nc2c1,inactive
12,CCN(CC)C(=O)C(C)N(C#N)c1nc(NC(C)C)nc(NC(C)C)n1 (stereo unspecified),inactive
13,COc1ccc(C2C(C(C)=O)=C(O)C(=O)N2CCO)c(OC)c1 (stereo unspecified),inactive
14,CC(=O)N(C(C)=O)C1=C(C#N)C2(CCCCC2)Cc2ccccc21,inactive
15,c1ccc(-c2nnc(-c3ccccc3)o2)cc1,inactive
16,Cc1cc(C)c(C)c(OCC(=O)NCC2CCCO2)c1 (stereo unspecified),inactive
17,O=C(Nc1cccnc1)c1noc2c1CCCCC2,inactive
18,OCCNc1nc(Nc2ccccc2)nc2ccccc12,inactive
19,COc1ccc2[nH]c3c(c2c1)CCn1c-3nc2ccccc2c1=O,active
20,Brc1ccc(OCc2nc(-c3ccccn3)n[nH]2)cc1,inactive
21,CCOC(=O)c1[nH]c(C)c(C(=O)Nc2ccc(Cl)cc2)c1C,inactive
22,c1ccc2c(c1)CCN(c1nc3cc4c(cc3s1)OCCO4)C2,active
23,COc1ccc(CC(=O)N2CCC(Nc3nc4ccccc4n3Cc3ccc(F)cc3)CC2)cc1,inactive
24,Cc1ccc(NC(=O)CN(C)C(=O)CSc2nc3ccccc3c(=O)n2Cc2ccco2)cc1,inactive
25,Cn1c(=O)c2c(nc(NCCc3ccccc3)n2Cc2ccc(F)cc2)n(C)c1=O,inactive

row,Structure (SMILES),outcome
1,CCC(C)OC(=O)c1[nH]c2c(c1C)C(=O)CC(c1ccc(N(C)C)cc1)C2 (stereo unspecified),inactive
2,CCCNCC(O)COc1ccccc1C(=O)CCc1ccccc1 (stereo unspecified),active
3,COc1ccc(-c2cn3ccc4ccccc4c3n2)cc1,inactive
4,O=C(CCCO)c1ccc2c(c1)OCCO2,inactive
5,COc1ccc(CCNc2oc(-c3ccco3)nc2C#N)cc1,inactive
6,O=C(O)CCc1nn2cc(-c3ccccc3)nc2[nH]c1=O,inactive
7,CCn1c(=O)n(CC(=O)NC2CCCC(C)C2C)c(=O)c2ccccc21 (stereo unspecified),inactive
8,CC1=CC(C)(C)N(S(=O)(=O)c2ccc(F)cc2)c2ccc(C)cc21,inactive
9,COc1cc(C(=O)N/N=C\c2ccccc2)c([N+](=O)[O-])c(OC)c1OC,inactive
10,CO/N=C/C(=N\Nc1ccc(OC)cc1)C(=O)c1ccc(OC)cc1,inactive
11,Cc1ccc(CS(=O)(=O)CCC(=O)NCc2ccc3c(c2)OCO3)cc1,inactive
12,CCOc1ccc(NC(=O)CSc2nnc(Cn3c(=O)sc4ccccc43)n2C)cc1,inactive
13,Nc1ccc(-c2cnc(-c3ccc(N)cc3)nc2)cc1,inactive
14,O=C(CC1CCS(=O)(=O)C1)NC1CCCCC1 (stereo unspecified),inactive
15,N#Cc1c(/N=C/c2cccs2)sc2c1CCC2,inactive
16,CN(C)C(=O)CCc1nc(-c2ccc(C(C)(C)C)cc2)no1,inactive
17,CN=c1scc(C)n1/N=C/c1ccc(O)cc1,inactive
18,Nc1nc(-c2nc3ccccc3[nH]2)cs1,inactive
19,O=C(Nc1ccc(-c2nc3ccccc3o2)cc1)C1CCCO1 (stereo unspecified),active
20,CCN(CC)C(=O)CSc1nnc(-c2ccccn2)n1-c1ccc(C)c(C)c1,inactive
21,Cc1oc2c(c1C(=O)c1ccccc1)C(=O)C(=O)c1ccccc1-2,active
22,COC(=O)c1[nH]c2cc(C)ccc2c1NC(=O)CN1CCCc2ccccc21,inactive
23,O=C1c2ccccc2NC(c2ccc(Cl)cc2Cl)N1Cc1ccccc1 (stereo unspecified),inactive
24,CN(C)C(=O)N1CCC(C(=O)NCc2ccc(F)cc2Cl)CC1,inactive
25,CC(=O)Oc1ccc2oc(C)c(C(=O)N3CCOCC3)c2c1,inactive

row,Structure (SMILES),outcome
1,COC(=O)CSc1nnc2n1C(C)(C)Cc1ccccc1-2,inactive
2,CC(C)(C)c1ccc(OCc2nc(-c3ccccn3)no2)c(Br)c1,inactive
3,COc1ccccc1-c1cc(C(F)(F)F)nc(S(=O)(=O)CCCC(=O)N2CCCCC2C)n1 (stereo unspecified),inactive
4,CN(C)C(=O)CSc1nnc2sc3ccccc3n12,inactive
5,Cc1ccc2ccccc2c1COC(=O)c1nonc1N,inactive
6,c1ccc(-c2nc(-c3ccncc3)no2)cc1,inactive
7,CCOCCCn1c(SCC(=O)NC(C)(C)C)nc2ccccc2c1=O,inactive
8,Cc1ccc(C2CC(c3ccco3)n3ncnc3N2)cc1 (stereo unspecified),inactive
9,CC1CCCN(S(=O)(=O)c2ccc(NC(=O)CN3CCN(C)CC3)cc2)C1 (stereo unspecified),inactive
10,CCn1c(SCC(=O)c2cc(C)n(CC3CCCO3)c2C)nc2ccccc21 (stereo unspecified),inactive
11,NC(=O)CSc1nnc2sc3ccccc3n12,inactive
12,O=C(NCCc1ccccc1)C1CC(c2ccccc2O)=NO1 (stereo unspecified),inactive
13,O=c1c2ccccc2cnn1-c1nc2ccccc2s1,active
14,O=C(Nc1ccc(S(=O)(=O)N2CCOCC2)cc1)c1cccs1,inactive
15,O=C1CS/C(=C/C(=O)c2ccccc2)N1,inactive
16,COC(=O)c1ccc(C(=O)OC)c(NC(=O)CCC(=O)O)c1,inactive
17,FC(F)Sc1ccc(N=C2NN=C(c3ccc4c(c3)OCCO4)CS2)cc1,inactive
18,Cc1ccc(OCc2nc(-c3ccccn3)no2)cc1,inactive
19,Cn1c(SCC(=O)N2CCOCC2)nc(O)cc1=O,inactive
20,CCOC(=O)c1ccc(S(=O)(=O)N2CCN(CC3CC=CCC3)CC2)cc1 (stereo unspecified),inactive
21,COc1cc(C(=O)N2CCN(C(=O)c3ccccc3)CC2)cc(OC)c1OC,inactive

# Reference: PubChem BioAssay AID618 (Sanford-Burnham Center for Chemical Genomics, 2007)
